Results taken from PubChem BioAssay (NCATS).
Inconclusive results are not listed. Entries that show only a call come without a potency. The source made the active and inactive calls. The call rests on the fitted dose curve; in most records, active means well fitted curve in the direction sought with a large enough effect; inconclusive means small, poorly fitted or top-dose-only effect, or another doubt; inactive means no such curve, though single readings can be large; an effect the other way counts as inactive or inconclusive.

Key:
[1] = molecular target: Aldehyde dehydrogenase, mitochondrial (Homo sapiens) (UniProt P05091); test: qHTS for Inhibitors of the Aldehyde Dehydrogenase Family (ALDH2) Primary screen (AID 2061308); further: nearly all actives have a fitted effect of over 55% in size
[2] = molecular target: Retinaldehyde dehydrogenase 3 (Homo sapiens) (UniProt P47895); test: qHTS for Inhibitors of the Aldehyde Dehydrogenase Family (ALDH1A3) Primary screen (AID 2061315)

Compound	Potency [1]	Potency [2]
COc1cccc(C2=Nn3c(nnc3-c3cccc(OC)c3OC)SC2)c1	inactive	inactive
O=C1CCCC2=C1[C@@]1(CCC(c3ccccc3)C1)N=C(Nc1nc3ccccc3o1)N2 (some centres not stated)	inactive	inactive
Cc1ccc(NS(=O)(=O)c2cc3c(cc2-c2cn[nH]c2)NC(=O)CO3)cc1C	inactive	inactive
Nc1cc(NC(=O)Nc2nnc(-c3ccncc3)s2)ccc1Cl	inactive	inactive
O=C(OCC#CCSc1nnc(-c2cccc3ccccc23)o1)c1csc2ccccc12	inactive	inactive
CC(C)(C)OC(=O)N1CCN(c2ccc(NCc3nnc(-c4ccc(C#N)cc4)o3)cc2)CC1	inactive	inactive
COc1ccc(-c2nc3ccccc3c(=O)n2Cc2ccco2)cc1COc1c(C)cccc1C	inactive	inactive
COc1ccc2c(c1)N1C(=O)C[C@@]34C=CC[N@+]5([O-])CC[C@H]2[C@H](CC3)[C@@]145	inactive	inactive
Cc1ccc(NS(=O)(=O)c2cc3c(cc2N(C)CCN(C)C)NC(=O)CC3)cc1C	inactive	inactive
O=c1c2ccccc2nc2sc(Nc3ccc4c(c3)CCC4)nn12	inactive	inactive
CC(C)c1ccccc1-c1ncc(F)c(NCC2CCN(c3cnccn3)C2)n1 (configuration not stated)	inactive	inactive
CCN(CC)CCn1c(-c2ccccc2)nc2c(NCCOC)nc(C)nc21	inactive	inactive
COC1CC(O[C@H]2CC[C@]3(C)C4CC[C@]5(C)C(C6=CC(=O)OC6)=CCC56OC46CC[C@@H]3C2)OC(C)C1O[C@@H]1O[C@H](CO[C@@H]2O[C@H](CO)[C@@H](O)[C@H](O)[C@H]2O)[C@@H](O)[C@H](O)[C@H]1O (some centres not stated)	inactive	inactive
CCOc1cc(F)c(CCNC(=O)c2cc3sccc3n2Cc2ccccc2)cc1OCC	inactive	inactive
Cc1ccc(S(=O)(=O)Nc2cccc(C(=O)Nc3nc(-c4ccc(Cl)cc4)cs3)c2)cc1	inactive	inactive
CC(C)(C)c1ccc(-n2cnc3cc(C(=O)N4CCCCC4)ccc32)cc1	inactive	inactive
c1cncc(CNc2ccnc(-c3ccc4c(c3)OCO4)n2)c1	inactive	inactive
Cc1cccc(-n2cnc3cc(C(=O)N4CCC(N5CCOCC5)CC4)ccc32)c1	inactive	inactive

Compound	Potency [1]	Potency [2]
Cc1cccc(NC(=O)c2cc(-c3ccc(C)c(C)c3)nc3ccccc23)c1	inactive	inactive
Cc1nc(CNc2ncnc3ccc(-c4ccoc4)cc23)cs1	inactive	inactive
COc1cccc(C(=O)Nc2ccc(-c3nc4ccccc4[nH]3)cc2)c1	inactive	inactive
C[C@H](C/C=C/C(C)(C)O)[C@H]1CC[C@@]2(C)[C@@H]3[C@@H](O[C@@H]4O[C@H](CO)[C@@H](O)[C@H](O)[C@H]4O)C=C4C(CC[C@H](O)C4(C)C)[C@]3(C=O)CC[C@]12C (some centres not stated)	inactive	inactive
Cc1ccc(NS(=O)(=O)c2ccc3c(c2)CCC(=O)N3)cc1Cl	inactive	inactive
O=C(OCC#CCSc1nnc(-c2ccc3ccccc3c2)o1)c1ccc(F)c(F)c1	inactive	inactive
S=c1[nH]c2ccccc2n1CCc1ccccc1	inactive	inactive
CCC(CC)C(=O)OC12C(OC(=O)C(C)C)C(C)C3(O)C(C=C(CO)CC4(O)C(=O)C(C)=CC43)C1C2(C)C (configuration not stated)	inactive	inactive
O=S(=O)(NCCNS(=O)(=O)c1c(F)cccc1F)c1ccc2c(c1)OCCO2	inactive	inactive
Cc1cc2c(s1)c1cnn(Cc3c(F)ccc(Cl)c3F)c(=O)c1n2C	inactive	inactive
COc1cc(O)c(C(CC(=O)N2CCC(C)CC2)c2ccc(C)cc2)c(OC)c1 (configuration not stated)	inactive	inactive
CCOC(=O)C1CCN(C(=O)C(C)(C)NC(=O)Nc2ccc(Oc3ccccc3)cc2)CC1	inactive	inactive
COc1ccc(C[C@H](C(=O)O)N2C(=O)c3ccc(C(=O)O)cc3C2=O)cc1	inactive	inactive
O=C1CCCC2=C1C(c1[nH]ncc1Cl)N=C(Nc1ccn[nH]1)N2 (configuration not stated)	inactive	inactive
O=C1CCCC2=C1C(c1[nH]ncc1Cl)N=C(Nc1nc3cc(Cl)ccc3o1)N2 (configuration not stated)	inactive	inactive
O=C1CCCC2=C1C1(CCSC1)N=C(Nc1nc3ccccc3o1)N2 (configuration not stated)	inactive	inactive
NC(=O)C1CCN(c2nc(-c3cccc4ccccc34)cs2)CC1	inactive	inactive
Cn1nnnc1Sc1ncnc2scc(-c3ccc4ccccc4c3)c12	inactive	inactive
